Data as given in PubChem BioAssay AID488969 (Vanderbilt High Throughput Screening Facility, 2010).
Over roughly 110,000 compounds, “z-score” has its median near -0.1; the highest 2% begin near 2. This is one part of a sample in which the highest values are shown more often than they occur. Calls of active or inactive are those of the source.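 The calls were made as follows: active = z-score in the third read window above 3 or below -3; inactive = the rest.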

Target: Metabotropic glutamate receptor 8 (Rattus norvegicus) (UniProt P70579)
Sequence (P70579 whole entry, looked up): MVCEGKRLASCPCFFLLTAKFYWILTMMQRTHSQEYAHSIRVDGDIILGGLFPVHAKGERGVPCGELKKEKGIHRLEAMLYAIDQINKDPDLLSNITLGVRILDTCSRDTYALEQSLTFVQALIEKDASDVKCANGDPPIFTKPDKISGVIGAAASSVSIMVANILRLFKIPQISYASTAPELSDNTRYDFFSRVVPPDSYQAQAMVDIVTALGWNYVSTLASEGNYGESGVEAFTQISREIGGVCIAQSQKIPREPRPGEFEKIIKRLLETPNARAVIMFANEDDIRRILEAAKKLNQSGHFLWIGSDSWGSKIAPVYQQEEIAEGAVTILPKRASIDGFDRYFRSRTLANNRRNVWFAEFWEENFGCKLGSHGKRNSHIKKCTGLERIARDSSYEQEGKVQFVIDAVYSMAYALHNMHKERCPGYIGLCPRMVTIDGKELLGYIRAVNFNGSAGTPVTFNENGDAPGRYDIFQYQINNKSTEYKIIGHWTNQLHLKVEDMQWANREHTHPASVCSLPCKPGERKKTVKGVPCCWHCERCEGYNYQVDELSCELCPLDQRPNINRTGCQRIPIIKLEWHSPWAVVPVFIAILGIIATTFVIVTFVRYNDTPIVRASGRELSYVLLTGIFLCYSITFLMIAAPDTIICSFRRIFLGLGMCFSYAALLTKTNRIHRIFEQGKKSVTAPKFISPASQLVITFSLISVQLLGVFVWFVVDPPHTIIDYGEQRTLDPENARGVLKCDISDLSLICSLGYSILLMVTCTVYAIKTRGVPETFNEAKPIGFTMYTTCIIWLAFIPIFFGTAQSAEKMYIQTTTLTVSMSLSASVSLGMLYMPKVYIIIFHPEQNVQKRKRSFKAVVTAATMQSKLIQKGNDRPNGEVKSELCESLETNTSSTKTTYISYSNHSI
Experiment: mGluR8 Gi/Go-coupled signaling modulation – cell-based, rat, thallium flux, HTS, primary screen (AID 488969)
Settings: HEK293 rat mGluR8, GIRK (G protein-gated inwardly rectifying potassium channel) thallium flux, FluoZin2; at 10 µM; stronger effect = higher value

SMILES | z-score
O=C(O)C1(c2ccc(Cl)cc2)CCC1 | -0.279
CCOC(=O)C1=C(NC(=S)NC(=O)c2ccccc2)c2ccccc2CC12CCCC2 | 2.46
CC(=O)N1CC(=O)Nc2ccc(Cl)cc2C1c1ccc(F)cc1 (stereo not drawn) | -0.284
O=C(COc1ccc(Cl)cc1)N1CCN(C/C=C/c2ccccc2)CC1 | -0.0408
CCc1ccc(N2C(=O)NC(=O)C(Cc3ccc(OC)cc3OC)C2=O)cc1 (stereo not drawn) | -0.562
CCN1CCN(c2ncnc3ccc(Br)cc23)CC1 | 0.327
CCCCN1C(=O)NC(=O)/C(=C/c2cnc(SC)nc2)C1=O | -0.221
CN1CCN(Cc2ccc(Br)s2)CC1 | 0.759
CCCCCCCSc1cc(OC)c(CCNC)cc1OC | 2.15
Cc1nn(Cc2ccccc2)c(Cl)c1C(=O)OC(C)C(=O)Nc1ccc(F)cc1Cl (stereo not drawn) | 0.0724
CC(=NCC1CCCO1)c1c(O)n(-c2ccc(Cl)cc2)c(=O)[nH]c1=O (stereo not drawn) | -1.18
CCNC(=O)C1OC(n2cnc3c(N)ncnc32)C(O)C1O (stereo not drawn) | 2
CC1=NN(c2ccccc2)C(=O)C1/C=C1/C(=O)NC(=O)N(c2cccc(C)c2)C1=O (stereo not drawn) | -0.395
N#Cc1ccc(N2CCNCC2)c(F)c1 | 0.268
O=C1C2CCCN2C(c2cccc(Cl)c2)N1c1ccccn1 (stereo not drawn) | -0.498
CCCCCCCC(=O)NC(Oc1ccccc1[N+](=O)[O-])C(Cl)(Cl)Cl (stereo not drawn) | 0.238
N#Cc1cc(F)c(N2CCNCC2)cc1Cl | 2.17
OC(c1ccccc1)(c1ccccc1)c1ccncc1 | -0.0666
CCCCCCN=C(C)c1c(O)n(CCCC)c(=O)[nH]c1=O | -2.32
c1cc2c(cc1CCNC1C3CC4CC(C3)CC1C4)OCO2 (stereo not drawn) | 2.3

SMILES | z-score
N#CC1=C(N)Oc2c(c(=O)oc3ccccc23)C1c1ccncc1 (stereo not drawn) | -0.0723
O=C(Cn1c(=S)[nH]c2ccccc2c1=O)N1CCC2(CC1)OCCO2 | 0.264
CCN(c1ccc(C(O)(C(=O)OC)C(F)(F)F)cc1)S(=O)(=O)c1ccc(C)cc1 (stereo not drawn) | 1.21
Cn1c(O)c(C=NCCN2CCNCC2)c(=O)n(C)c1=O | -0.337
CC1(C)CN=C(Nc2ccc(F)c(F)c2)S1 | -0.117
O=[N+]([O-])c1cc2c(cc1CNCCc1ccc3c(c1)OCO3)OCO2 | 0.309
c1ccc2c(CNC3CCCCCC3)c[nH]c2c1 | -0.0434
COC(=NC1CCCCC1)C(O)c1c[nH]c2ccccc12 (stereo not drawn) | -0.119
c1ccc2c(CNC3CCCCC3)c[nH]c2c1 | 4.16 (active)
O=C(CN1C(=O)CN=C(c2ccccc2Cl)c2cc(Cl)ccc21)NCc1ccco1 | 2.98
CCOC(=O)c1sc(/N=C/c2c(O)n(-c3cccc(C)c3)c(=O)[nH]c2=O)c(C#N)c1C | -0.627
Cc1ccc(OP(=O)(NCc2ccccc2)Oc2ccc(C)cc2)cc1 | -0.00664
CCN(CC)c1ccc(CN2CC=C(c3ccc(F)cc3)CC2)cc1 | 0.0485
Cc1noc(C)c1C(=O)N1CCC2(CC1)OCCO2 | -0.294
CC12CCCCC1=[N+]([O-])CN2O (stereo not drawn) | 0.377
O=[N+]([O-])c1ccc(C2[C@H]3C(c4ccccc4)=NC4(CCCCC4)N23)cc1 (stereo partly drawn) | -0.0546
CCC(=NCc1ccc(F)cc1)c1c(O)n(C)c(=O)n(C)c1=O | -0.274
CCC(C)N1C(=O)/C(=C/c2ccc3c(c2)CCN3CCCCl)C(=O)NC1=S (stereo not drawn) | -0.358
CCOc1ccc(Br)c(C2(O)CC(C)N(C)CC2C)c1 (stereo not drawn) | 2.44
O=C(c1cc2nc(-c3ccccc3)cc(-c3ccccc3)n2n1)N1CCC2(CC1)OCCO2 | -0.525

SMILES | z-score
Clc1cccc(N2CCNCC2)c1Cl | 0.654
O=C(COc1ccc(Cl)cc1)NC1CN2CCC1CC2 (stereo not drawn) | -0.215
O=C(c1ccccc1F)c1cn(CC(=O)N2CCCCC2)c2ccccc12 | -0.152
CCC(=NCCCN(CC)CC)c1c(O)n(C2CCCCC2)c(=O)[nH]c1=O | -0.25
Cc1ccc(N(C)C(=O)Oc2ccc(C(=O)c3ccc(Cl)cc3)cc2)cc1 | 0.23
O=C(Nc1ccc(Cl)cc1)Nc1nccs1 | 8.34 (active)
O=c1[nH]c(=O)n(Cc2ccccc2)c(O)c1C=Nc1ccc(CN2CCOCC2)cc1 | -0.0494
N=c1c[n+](CC23CC4CC(CC(C4)C2)C3)[n-]o1 | 2.09
O=c1[nH]c(=O)n(C2CCCCCC2)c(O)c1C=NC1CCN(Cc2ccccc2)CC1 | -0.182
CN1C(=O)NC(=O)C2(Cc3ccccc3N3CCOCC32)C1=O (stereo not drawn) | -0.307
CN1CCC(N(C)c2nc(-c3ccc([N+](=O)[O-])cc3)nc3ccccc23)CC1 | 0.562
CCCCc1nc(N2CCNCC2)c(C#N)c2c1CSC(C)(C)C2 | 2.01
c1ccc(CCNCc2ccccc2)cc1 | -0.78
CN(C)C(=O)Oc1ccc(OC(=O)N(C)C)cc1 | 0.415
COc1ccc(CC2C(=O)NC(=O)N(c3ccccc3)C2=O)c(OC)c1 (stereo not drawn) | 0.821
CN1/C(=C\C=Nc2ccccc2)C(C)(C)c2ccccc21 | -0.319
CN(C)P1(N(C)C)=Nc2c(c(N)nn2C)C(c2ccccc2)=N1 | 1.2
Cc1cc(C)c(-n2c(O)c(/C=N/N3CCCCC3c3cccnc3)c(=O)[nH]c2=O)c(C)c1 (stereo not drawn) | -0.531
